Where a name gives a salt, the structure may show the parent alone.
Experiments:
Test in all cases: Euclidean distance of Cell Painting phenotypic profile (signed KS, 77 features) to DMSO centroid (dimensionless distance); 5 or 10 uM (library dependent); higher = stronger phenotypic change vs DMSO (phenoactivity)
Details in all cases: 48 h
786-O = system: 786-O
Method in brief: (§1)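 Phenoactivity is computed as Euclidean distance to the median vehicle profile. The profiles, drawn from 77 Harmony features scored as signed Kolmogorov-Smirnov statistics versus same-plate vehicle wells, were corrected for plate position, correlation-weighted and replicate-averaged at the top dose. Stained cells were imaged confocally at 20X (9 fields/well) after 48 h with library compounds at 10 or 5 uM, 0.1% DMSO final, in five cancer lines and a healthy fibroblast line.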

A549 = system: A549
Method in brief: as §1

DU145 = system: DU145
Method in brief: as §1

FB = system: FB
Method in brief: as §1

HEPG2 = system: HEPG2
Method in brief: as §1

OVCAR4 = system: OVCAR4
Method in brief: as §1

| Structure (SMILES) | Euclidean distance (786-O) | Euclidean distance (A549) | Euclidean distance (DU145) | Euclidean distance (FB) | Euclidean distance (HEPG2) | Euclidean distance (OVCAR4) |
| --- | --- | --- | --- | --- | --- | --- |
| COc1ccc2c(O[C@@H]3C[C@H]4C(=O)N[C@]5(C(=O)NS(=O)(=O)C6CC6)C[C@H]5/C=C\CCCCN(C)C(=O)[C@@H]4C3)cc(-c3nc(C(C)C)cs3)nc2c1C [Simeprevir] | 1.38 | 2.3 | 1.29 | 0.939 | 0.799 | 1.23 |
| COc1cc(Nc2ncc(F)c(Nc3ccc4c(n3)NC(=O)C(C)(C)O4)n2)cc(OC)c1OC | 1.65 | 3.73 | 2.9 | 3.35 | 1.78 | 2.24 |
| C[C@H]1CNC(=O)c2cnn3ccc(nc23)N[C@H](C)c2cc(F)ccc2O1 | 4.06 | 4.83 | 5.02 | 3.45 | 2.14 | 4.45 |
| CN1C2CCCC1CC(NC(=O)c1nn(C)c3ccccc13)C2 (stereo unspecified) [Granisetron] | 1.06 | 0.852 | 0.646 | 1.23 | 1 | 2.06 |
| Cn1cc(Nc2nccc(N3C[C@H]4CC[C@@H](C3)N4C(=O)[C@@H]3CC3(F)F)n2)cn1 | 1.66 | 1.31 | 0.715 | 2.16 | 0.594 | 3.68 |
| CN1CCC[C@@H]1CCO[C@](C)(c1ccccc1)c1ccc(Cl)cc1 [Clemastine Fumarate] | 1.5 | 1.22 | 1.59 | 1.96 | 2.11 | 1.18 |
| CCNC(=O)c1[nH]nc(-c2cc(Cl)c(O)cc2O)c1-c1ccc(OC)cc1 | 2.94 | 3.74 | 2.8 | 3.65 | 3.19 | 2.79 |
| CC#CCn1c(N2CCC[C@@H](N)C2)nc2c1c(=O)n(Cc1nc(C)c3ccccc3n1)c(=O)n2C [Linagliptin] | 0.904 | 0.984 | 0.641 | 1.4 | 0.628 | 0.529 |
| COc1cc(C(=O)O)ccc1NC(=O)[C@@H]1N[C@@H](CC(C)(C)C)[C@](C#N)(c2ccc(Cl)cc2F)[C@H]1c1cccc(Cl)c1F [Idasanutlin (RG-7388)] | 1.61 | 1.57 | 1.55 | 1.43 | 1.15 | 1.59 |
| O=C(Nc1cc(C(F)(F)F)cc(C(F)(F)F)c1)c1cc(Cl)ccc1O | 0.884 | 0.772 | 1.02 | 1.14 | 0.971 | 1.48 |
| O=C1N=C(O)NC1(c1ccccc1)c1ccccc1 [Phenytoin sodium] | 0.57 | 0.743 | 0.884 | 1.08 | 0.937 | 1.27 |
| CC(C)N(CCC(=O)c1ccc2ccccc2c1)Cc1ccccc1 | 1.68 | 1.15 | 0.815 | 1.33 | 0.594 | 0.928 |
| CC(=O)O[C@H]1C[C@@]2(C)[C@@H](C[C@@H](O)[C@H]3[C@@]4(C)CC[C@@H](O)[C@@H](C)[C@@H]4CC[C@@]32C)/C1=C(\CCC=C(C)C)C(=O)O [Fusidine] | 0.63 | 0.807 | 0.822 | 0.84 | 0.634 | 1.3 |
| Cc1c(NC(=O)OC[C@@H]2COCCN2)cn2ncnc(Nc3ccc4c(cnn4Cc4cccc(F)c4)c3)c12 | 2.06 | 1.47 | 1.13 | 1.52 | 1.28 | 0.963 |
| CN(C)CCCN1c2ccccc2Sc2ccc(C(F)(F)F)cc21 [Triflupromazine hydrochloride] | 1.77 | 1.63 | 1.6 | 2.36 | 1.76 | 1.47 |
| CCN(Cc1ccncc1)C(=O)C(CO)c1ccccc1 (stereo unspecified) [Tropicamide] | 1.11 | 1.27 | 1.8 | 1.01 | 0.684 | 1.3 |
| CO[C@H]1/C=C/O[C@@]2(C)Oc3c(C)c(O)c4c(c3C2=O)C2=NC3(CCN(CC(C)C)CC3)NC2=C(NC(=O)/C(C)=C\C=C\[C@H](C)[C@H](O)[C@@H](C)[C@@H](O)[C@@H](C)[C@H](OC(C)=O)[C@@H]1C)C4=O [Rifabutin] | 1.26 | 0.759 | 1.51 | 1.08 | 2.11 | 1.35 |
| O=C(O[C@@H]1C[C@@H]2C[C@H]3C[C@H](C1)N2CC3=O)c1c[nH]c2ccccc12 [Dolasetron Mesylate] | 1.12 | 0.793 | 0.963 | 1.17 | 0.558 | 1.22 |
| CC(C)OC(=O)OCOP(=O)(CO[C@H](C)Cn1cnc2c(N)ncnc21)OCOC(=O)OC(C)C [Tenofovir Disoproxil Fumarate] | 3.16 | 2.92 | 1.88 | 3.17 | 3.46 | 2.99 |
| CC1OC2(CS1)CN1CCC2CC1 (stereo unspecified) [Cevimeline] | 1.52 | 1.3 | 0.896 | 1.55 | 0.72 | 1.48 |
| Nc1ncnc2n[nH]c(Nc3ccc(F)cc3)c12 | 0.861 | 2.17 | 1.25 | 1.67 | 0.599 | 1.4 |
| CCCN1CCCC[C@H]1C(=O)Nc1c(C)cccc1C [Ropivacaine Mesilate] | 0.655 | 0.72 | 1.14 | 0.717 | 0.914 | 0.946 |
| CNC(=C[N+](=O)[O-])NCCSCc1csc(CN(C)C)n1 [Nizatidine] | 1.68 | 1.53 | 2.02 | 0.759 | 1.7 | 1.18 |

| Structure (SMILES) | Euclidean distance (786-O) | Euclidean distance (A549) | Euclidean distance (DU145) | Euclidean distance (FB) | Euclidean distance (HEPG2) | Euclidean distance (OVCAR4) |
| --- | --- | --- | --- | --- | --- | --- |
| OCCN1CCN(CC/C=C2/c3ccccc3Sc3ccc(C(F)(F)F)cc32)CC1 [Flupenthixol dihydrochloride] | 1.63 | 2.21 | 1.71 | 2.52 | 2.68 | 2.01 |
| CCCN(CCC)S(=O)(=O)c1ccc(C(=O)O)cc1 [Probenecid] | 1.08 | 0.549 | 1.42 | 0.831 | 0.652 | 1.69 |
| CC1(C)CC(Oc2ccc(-c3ccc(-c4cn[nH]c4)cc3O)nn2)CC(C)(C)N1 [Branaplam (LMI070)] | 2.88 | 2.86 | 4.33 | 3.24 | 3.03 | 3.09 |
| O=C(CCCCCCC(=O)Nc1ccccc1)NO [Vorinostat (SAHA. MK0683)] | 3.44 | 2.96 | 3.15 | 3.77 | 3.15 | 2.85 |
| CN[C@@H](C)C(=O)N[C@H](C(=O)N1CCC[C@H]1C(=O)Nc1snnc1-c1ccccc1)C1CCCCC1 | 0.872 | 1.58 | 0.883 | 1.38 | 0.88 | 3.41 |
| NS(=O)(=O)c1cc2c(cc1Cl)N=CNS2(=O)=O [Chlorothiazide] | 1.21 | 0.957 | 1.22 | 1.35 | 0.662 | 0.734 |
| O=C(NCc1ccc(Oc2ccccc2)cc1)c1nc(-c2cc(Br)c(O)c(Br)c2)no1 | 0.904 | 1.1 | 0.858 | 0.788 | 1.55 | 1.21 |
| CCn1c(=O)c(-c2cc(NC(=O)Nc3ccccc3)c(F)cc2Br)cc2cnc(NC)cc21 [Ripretinib (DCC-2618)] | 2.86 | 3.27 | 2.91 | 3.89 | 2.27 | 3.18 |
| Cc1ccccc1N1C(=O)c2cc(S(N)(=O)=O)c(Cl)cc2NC1C (stereo unspecified) [Metolazone] | 1.06 | 0.914 | 1.26 | 0.909 | 0.715 | 1.05 |
| O=c1c(O)c(-c2ccc(O)c(O)c2)oc2cc(O)cc(O)c12 [Quercetin Dihydrate] | 0.703 | 1.01 | 0.731 | 0.799 | 0.874 | 0.868 |
| CCCC(=O)Nc1ccc(OCC(O)CNC(C)C)c(C(C)=O)c1 (stereo unspecified) [Acebutolol HCl] | 0.96 | 0.8 | 1.23 | 1.3 | 0.817 | 1.34 |
| CC[C@H](C)C(=O)O[C@H]1CCC=C2C=C[C@H](C)[C@H](CC[C@@H]3C[C@@H](O)CC(=O)O3)[C@H]21 [Mevastatin] | 2.6 | 1.88 | 0.707 | 3.12 | 1.43 | 1.64 |
| CC(C)C[C@H](NC(=O)[C@H]1O[C@@H]1C(=O)O)C(=O)NCCCCN=C(N)N | 1.31 | 1.07 | 1.07 | 1.02 | 0.615 | 1.09 |
| CCN(CC)CCOCCOC(=O)C1(c2ccccc2)CCCC1 [Pentoxyverine Citrate] | 0.795 | 0.55 | 0.661 | 0.588 | 0.353 | 0.939 |
| Brc1c(NC2=NCCN2)ccc2nccnc12 [Brimonidine Tartrate] | 0.514 | 0.618 | 0.478 | 0.739 | 0.644 | 0.833 |
| C=CCCCCCCCCC(=O)[O-].C=CCCCCCCCCC(=O)[O-].[Zn+2] [Zinc Undecylenate] | 1.22 | 2.06 | 1.09 | 1.1 | 0.358 | 1.9 |
| CCCCOc1cc(C(=O)NCCN(CC)CC)c2ccccc2n1 [Dibucaine HCl] | 1.45 | 1.68 | 1.23 | 1.07 | 1.52 | 1.07 |
| Cn1c(N2CCCCS2(=O)=O)nc(C(=O)NCc2ccc(F)cc2)c(O)c1=O | 3.24 | 2.86 | 4.79 | 2.83 | 3.37 | 3.36 |
| Nc1nc(N)c2nc(-c3cccc(O)c3)c(-c3cccc(O)c3)nc2n1 | 1.06 | 1.73 | 1 | 1.45 | 2.84 | 1.02 |
| NCCc1c[nH]cn1 [Histamine Phosphate] | 1.2 | 0.956 | 1.77 | 1.25 | 1.23 | 1.04 |
| CCOC(=O)[C@@H](N)Cc1ccc(-c2cc(O[C@H](c3ccc(Cl)cc3-n3ccc(C)n3)C(F)(F)F)nc(N)n2)cc1 [Telotristat Etiprate (LX 1606 Hippurate)] | 3.69 | 1.52 | 2.43 | 2.23 | 1.13 | 1.3 |
| COC(=O)[C@@H]1CC2=CC(=O)CC[C@]2(C)[C@@]23O[C@@H]2C[C@@]2(C)[C@@H](CC[C@@]24CCC(=O)O4)[C@H]13 [Eplerenone] | 1.18 | 0.666 | 0.81 | 0.974 | 1.38 | 0.746 |
| CCc1cc(C(N)=O)ccc1-n1nc(C(C)C)c2c(-n3cnc(-c4cnn(C)c4)c3)ccnc21 | 3.26 | 3.06 | 3.79 | 3.38 | 3.38 | 2.86 |
